# Reference: PubChem BioAssay (Tox21)
# Calls of active or inactive are those of the source. Entries that show only a call come without a potency. Unless noted, the call rests on the fitted dose curve; in most records, active means well fitted curve in the direction sought with a large enough effect in the repeat runs; inconclusive means weak or mixed curves; inactive means no such curve, though single readings can be large; an effect the other way counts as inactive or inconclusive.
# What was measured:
# [1] = target: Acetylcholinesterase (Homo sapiens) (UniProt P22303); assay: Acetylcholinesterase (AChE) small molecule antagonists: fluorescence cell-based qHTS assay (AID 1347398; calls by dose curve; further: nearly all actives have a fitted effect of over 50% in size; further: potency means the concentration at half of the fitted maximal effect); conditions: Potency: AChE activity; outcome: AChE activity
# How it was run: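 SH-SY5Y, 2,000 cells/well, attached overnight; cmpd 30 min 37 C; acetylthiocholine/Thiolite Green cocktail 40 min RT; fluorescence Ex/Em 490/520 nm.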
# [2] = target: Acetylcholinesterase (Homo sapiens) (UniProt P22303); assay: Acetylcholinesterase (AChE) small molecule antagonists: enzyme-based qHTS assay with human liver microsomes (AID 1347399; calls by dose curve; further: nearly all actives have a fitted effect of over 60% in size); conditions: Potency: qHTS inhibition; outcome: qHTS inhibition
# How it was run: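 Recombinant human AChE (50 mU/mL in the enzyme mix) and human liver microsomes (0.25 mg/mL final) were preincubated with compound and NADPH (0.25 mg/mL final) for 30 min at 37 C. Acetylthiocholine/DTNB was then added; thiocholine was read colorimetrically after 10 min at room temperature.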
# [3] = target: Aromatase (Homo sapiens) (UniProt P11511); assay: qHTS assay to identify aromatase inhibitors (AID 743083); further: series mostly up to about 70 µM; nearly all actives have a fitted effect of over 55% in size
# [4] = target: Acetylcholinesterase (Homo sapiens) (UniProt P22303); assay: Acetylcholinesterase (AChE) small molecule antagonists: enzyme-based qHTS assay (AID 1347397; calls by dose curve; further: nearly all actives have a fitted effect of over 55% in size); conditions: Potency: AChE enzyme activity inhibition; outcome: AChE enzyme activity inhibition
# How it was run: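 Colorimetric DTNB read-out of thiocholine released from acetylthiocholine by recombinant human AChE (50 mU/mL as dispensed). Compounds were preincubated 30 min at RT before substrate/DTNB addition, with a 10 min RT reaction.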
# [5] = qHTS assay for small molecules that induce genotoxicity in human embryonic kidney cells expressing luciferase-tagged ATAD5 (AID 651632); further: nearly all actives have a fitted effect of over 15% in size
# How it was run: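 Test compounds were delivered by pin tool onto HEK293T reporter cells (2,000/well) expressing ATAD5 fused to luciferase. After 16 hr at 37C, 5% CO2, Amplite was added for 30 min at room temperature and luminescence was measured.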
# [6] = qHTS assay for small molecule agonists of the p53 signaling pathway - cell viability (AID 651633; calls by dose curve; further: potency means the concentration at half of the fitted maximal effect; nearly all actives have a fitted effect of over 30% in size)
# How it was run: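 p53RE-bla cells were treated with compound for 16 hours at 37 C. Cytotoxicity was then measured as CellTiter-Glo luminescence after 30 min at room temperature.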
# [7] = qHTS assay for small molecules that induce genotoxicity in human embryonic kidney cells expressing luciferase-tagged ATAD5 - cell viability (AID 651634; calls by dose curve; further: nearly all actives have a fitted effect of over 25% in size; further: potency means the concentration at half of the fitted maximal effect)
# How it was run: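 Quantitative high-throughput format. HEK293T cells expressing ATAD5 fused to luciferase were plated at 2,000 cells/well and treated 15.5 hr with compound versus DMSO. Viability was determined by fluorescent live-cell protease substrate, 30 min at 37C.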
# [8] = qHTS assay for small molecule disruptors of the mitochondrial membrane potential - cell viability (AID 720634; calls by dose curve;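 further: human HepG2 liver cancer cells; series mostly up to about 83 µM; nearly all actives have a fitted effect of over 20% in size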)
# How it was run: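 Same-well counter-screen: following the MMP dye addition, CellTiter-Glo was added to 1 hr compound-treated HepG2 cells and luminescence read after 30 min at room temperature.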
# [9] = qHTS assay for small molecule disruptors of the mitochondrial membrane potential (AID 720635); further: potency means the concentration at half of the fitted maximal effect
# How it was run: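 HepG2 cells exposed to compound 1 hr at 37C, then Mito-MPS dye 30 min. Ratio read of aggregate (540/590 nm) versus monomer (490/535 nm) fluorescence.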
# [10] = qHTS assay to test for compound auto fluorescence at 590 nm (red) in HepG2 cells (AID 720674)
# How it was run: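 Fluorescence at 590 nm emission following 540 nm excitation was recorded from HepG2 wells one hour after compound transfer, with DMSO-only wells as vehicle and Rose Bengal sodium equivalency as the scale.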
# [11] = qHTS assay to test for compound auto fluorescence at 535 nm (green) in HepG2 cells (AID 720675)
# [12] = qHTS assay to test for compound auto fluorescence at 460 nm (blue) in HEK293 cells (AID 720678)
# How it was run: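 Blue-channel (Ex/Em 405/460 nm) intensity measured in HEK293 cultures after overnight compound exposure at 37C; signal expressed relative to triamterene. Cells plated 2,000 per well in 10% dialyzed FBS medium and allowed 4-5 hr to attach.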
# [13] = qHTS assay to test for compound auto fluorescence at 590 nm (red) in HEK293 cells (AID 720679)
# How it was run: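 Red-channel autofluorescence (Ex/Em 540/590 nm; Rose Bengal sodium reference) was measured after overnight 37C, 5% CO2 exposure of attached HEK293 cells, 2,000 per well in medium with 10% dialyzed FBS.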
# [14] = qHTS assay to test for compound auto fluorescence at 535 nm (green) in HEK293 cells (AID 720680)
# [15] = qHTS assay to test for compound auto fluorescence at 535 nm (green) in HEK293 cell free culture (AID 720682)
# How it was run: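 Compounds were pin-transferred into cell-free DMEM with 10% FBS, and green fluorescence was read at excitation 485 nm and emission 535 nm. Intensities were expressed as fluorescein-equivalent values.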
# [16] = qHTS assay to test for compound auto fluorescence at 590 nm (red) in HEK293 cell free culture (AID 720683)
# How it was run: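 Cell-free wells of DMEM with 10% FBS received compound, and intrinsic fluorescence was read at excitation/emission 540/590 nm. Values expressed as equivalence to Rose Bengal sodium.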
# [17] = qHTS assay to test for compound auto fluorescence at 590 nm (red) in HepG2 cell free culture (AID 720684)
# How it was run: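 Rose Bengal sodium served as the reference for red signal. Test compounds were dispensed into serum-containing MEM (10% FBS) without cells, and plates were read at 540/590 nm.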
# [18] = qHTS assay to test for compound auto fluorescence at 460 nm (blue) in HepG2 cell free culture (AID 720685)
# How it was run: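 Cell-free plates of MEM plus 10% FBS received 23 nL compound or DMSO vehicle; blue-channel (405/460 nm) intensity scored against triamterene as reference fluorophore.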
# [19] = qHTS assay to test for compound auto fluorescence at 535 nm (green) in HepG2 cell free culture (AID 720686)
# [20] = qHTS assay to test for compound auto fluorescence at 460 nm (blue) in HepG2 cells (AID 720687)
# How it was run: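 HepG2 cells in MEM with 10% FBS, attached overnight at 37 C, were exposed to compound or DMSO for 1 hr at 37 C, 5% CO2. Blue fluorescence was read at 405/460 nm, with triamterene as reference fluorophore.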
# [21] = qHTS assay to identify small molecule antagonists of the glucocorticoid receptor (GR) signaling pathway - cell viability counter screen (AID 720693); further: potency means the concentration at half of the fitted maximal effect; nearly all actives have a fitted effect of over 55% in size
# [22] = qHTS assay for identifying genotoxic compounds that show differential cytotoxicity against isogenic chicken DT40 cell lines with known DNA damage response pathways - wild type cell line (AID 743012); further: potency means the concentration at half of the fitted maximal effect; nearly all actives have a fitted effect of over 60% in size
# How it was run: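 300 wt DT40 cells/well; cpd (DMSO) pintool-transferred after ~0.5 h at 37 C/5% CO2; 40 h incubation; CellTiter-Glo added, 30 min RT; luminescence read.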
# [23] = qHTS assay for identifying genotoxic compounds that show differential cytotoxicity against isogenic chicken DT40 cell lines with known DNA damage response pathways - Rev3 mutant cell line (AID 743014); further: potency means the concentration at half of the fitted maximal effect; nearly all actives have a fitted effect of over 55% in size
# [24] = qHTS assay for identifying genotoxic compounds that show differential cytotoxicity against isogenic chicken DT40 cell lines with known DNA damage response pathways - Rad54/Ku70 mutant cell line (AID 743015); further: potency means the concentration at half of the fitted maximal effect; nearly all actives have a fitted effect of over 60% in size
# [25] = qHTS assay to identify small molecule antagonists of the androgen receptor (AR) signaling pathway using the MDA cell line - cell viability counter screen (AID 743041; further: nearly all actives have a fitted effect of over 45% in size)
# How it was run: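 Cytotoxicity counter screen: MDA-kb2 AR-luc cells, compound + R1881, 16 h, 37C, 0% CO2; CellTiter-Fluor added at 15.5 h, fluorescence read after 30 min.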
# [26] = qHTS assay to identify small molecule antagonists of the thyroid receptor (TR) signaling pathway - cell viability counter screen (AID 743064); further: nearly all actives have a fitted effect of over 50% in size; further: potency means the concentration at half of the fitted maximal effect
# How it was run: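 In-well cytotoxicity read by CellTiter-Fluor (30 min, 37 C) following 23.5 h exposure of GH3 cells bearing a TRE-luciferase sensor. Compounds were added alongside 1 nM (final) T3 to drive TR transactivation.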
# [27] = qHTS assay to identify small molecule antagonists of the thyroid receptor (TR) signaling pathway (AID 743065); further: nearly all actives have a fitted effect of over 55% in size; further: potency means the concentration at half of the fitted maximal effect
# How it was run: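 GH3.TRE-Luc rat pituitary cells (two TREs driving luciferase) were dosed with compound, then stimulated with 1 nM T3 (final) for 23.5 h at 37 C. ONE-Glo luminescence was the read-out, with CellTiter-Fluor fluorescence as the cytotoxicity counter-screen.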
# [28] = qHTS assay to identify small molecule antagonists of the estrogen receptor alpha (ER-alpha) signaling pathway - cell viability counter screen (AID 743074; calls by dose curve;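 further: HEK293 cells carrying ER-alpha-UAS-bla reporter stimulated with 17beta-estradiol; potency means the concentration at half of the fitted maximal effect; nearly all actives have a fitted effect of over 45% in size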)
# [29] = target: Estrogen receptor (Homo sapiens) (UniProt P03372); assay: qHTS assay to identify small molecule agonists of the estrogen receptor alpha (ER-alpha) signaling pathway (AID 743075; calls by dose curve;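 further: HEK293 GripTite cells with ER-alpha and UAS-driven beta-lactamase reporter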; further: potency means the concentration at half of the fitted maximal effect)
# [30] = target: Estrogen receptor (Homo sapiens) (UniProt P03372); assay: qHTS assay to identify small molecule agonists of the estrogen receptor alpha (ER-alpha) signaling pathway using the BG1 cell line (AID 743079); further: potency means the concentration at half of the fitted maximal effect; nearly all actives have a fitted effect of over 20% in size
# [31] = qHTS assay to identify small molecule antagonists of the estrogen receptor alpha (ER-alpha) signaling pathway using the BG1 cell line - cell viability counter screen (AID 743081);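 further: compound given together with 17beta-estradiol as the ER stimulus; series mostly up to about 70 µM; nearly all actives have a fitted effect of over 45% in size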
# [32] = qHTS assay to identify aromatase inhibitors - cell viability counter screen (AID 743084)
# [33] = qHTS assay to identify small molecule that activate the aryl hydrocarbon receptor (AhR) signaling pathway - cell viability counter screen (AID 743086);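 further: HepG2 liver cells carrying the AhR DRE luciferase reporter; series mostly up to about 70 µM; nearly all actives have a fitted effect of over 45% in size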
# How it was run: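 HepG2-AhR-luc (HG2L7.5c1) cells, 4000/well, treated 24 h at 37 C with compound; viability measured as CellTiter-Fluor fluorescence after 30 min in the same wells as the luciferase read.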
# [34] = target: Peroxisome proliferator-activated receptor gamma (Homo sapiens) (UniProt P37231); assay: qHTS assay to identify small molecule agonists of the peroxisome proliferator-activated receptor gamma (PPARg) signaling pathway (AID 743094; active means well fitted activation curve with a large enough effect in the signal ratio in the repeat runs, not every such curve was filed as active; inconclusive means weak or mixed curves, or effect the other way; inactive means no such curve, though single readings can be large or run the other way; the % refers to the signal ratio)
# How it was run: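 Cell-based bla reporter, HEK293H background, PPARg-driven UAS. Pre-incubation 5 h, 37C, 5% CO2. Compound 17 h, 37C. Substrate 1 h RT; fluorescence.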
# [35] = target: Androgen receptor (Homo sapiens) (UniProt P10275); assay: qHTS assay to identify small molecule antagonists of the androgen receptor (AR) signaling pathway (AID 743035; active means well fitted inhibition curve with a large enough effect in the signal ratio in the repeat runs, not every such curve was filed as active; inconclusive means weak or mixed curves, or effect the other way; inactive means no such curve, though single readings can be large or run the other way; the % refers to the signal ratio; further: potency means the concentration at half of the fitted maximal effect)
# How it was run: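 In this cell-based reporter screen, compounds were tested in concentration series against R1881-activated HEK293 cells expressing beta-lactamase under UAS control; after 16 h at 37C, FRET substrate was added and fluorescence read 2 h later.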
# [36] = tested on: thyroid hormone receptor (rat, GH3 cells); assay: qHTS assay to identify small molecule agonists of the thyroid receptor (TR) signaling pathway (AID 743066; calls by dose curve)
# Chain of Aromatase (Homo sapiens) (P11511 whole entry, looked up): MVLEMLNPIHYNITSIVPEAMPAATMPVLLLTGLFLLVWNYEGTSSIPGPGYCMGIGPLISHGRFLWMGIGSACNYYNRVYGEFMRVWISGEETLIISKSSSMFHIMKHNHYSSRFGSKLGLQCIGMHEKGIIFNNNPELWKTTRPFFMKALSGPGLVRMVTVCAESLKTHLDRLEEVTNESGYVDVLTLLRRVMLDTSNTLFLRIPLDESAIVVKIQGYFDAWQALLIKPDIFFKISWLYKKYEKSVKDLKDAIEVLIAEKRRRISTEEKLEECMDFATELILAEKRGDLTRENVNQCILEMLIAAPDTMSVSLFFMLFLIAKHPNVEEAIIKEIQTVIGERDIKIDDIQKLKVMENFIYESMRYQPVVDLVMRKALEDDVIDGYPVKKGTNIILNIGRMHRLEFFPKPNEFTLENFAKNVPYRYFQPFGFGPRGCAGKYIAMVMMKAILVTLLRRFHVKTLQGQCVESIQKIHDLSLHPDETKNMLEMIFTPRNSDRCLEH
# Chain of Acetylcholinesterase (Homo sapiens) (P22303 whole entry, looked up): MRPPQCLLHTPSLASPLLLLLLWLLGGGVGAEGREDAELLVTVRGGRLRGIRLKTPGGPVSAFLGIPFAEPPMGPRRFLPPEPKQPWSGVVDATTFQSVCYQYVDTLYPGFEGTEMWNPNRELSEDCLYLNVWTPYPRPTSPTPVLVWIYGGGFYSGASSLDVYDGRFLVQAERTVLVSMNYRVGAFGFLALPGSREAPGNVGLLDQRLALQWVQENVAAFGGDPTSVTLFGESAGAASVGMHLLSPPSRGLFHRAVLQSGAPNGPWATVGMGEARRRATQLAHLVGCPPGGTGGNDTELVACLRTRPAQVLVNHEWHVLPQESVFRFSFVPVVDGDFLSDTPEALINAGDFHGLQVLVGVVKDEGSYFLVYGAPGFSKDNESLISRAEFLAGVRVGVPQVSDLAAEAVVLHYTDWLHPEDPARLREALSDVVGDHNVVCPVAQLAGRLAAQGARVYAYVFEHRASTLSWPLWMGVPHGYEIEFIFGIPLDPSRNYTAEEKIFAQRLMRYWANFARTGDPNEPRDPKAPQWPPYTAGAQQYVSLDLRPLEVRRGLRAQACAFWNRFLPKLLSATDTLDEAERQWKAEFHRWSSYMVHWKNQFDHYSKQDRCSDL
# Chain of Estrogen receptor (Homo sapiens) (P03372 whole entry, looked up): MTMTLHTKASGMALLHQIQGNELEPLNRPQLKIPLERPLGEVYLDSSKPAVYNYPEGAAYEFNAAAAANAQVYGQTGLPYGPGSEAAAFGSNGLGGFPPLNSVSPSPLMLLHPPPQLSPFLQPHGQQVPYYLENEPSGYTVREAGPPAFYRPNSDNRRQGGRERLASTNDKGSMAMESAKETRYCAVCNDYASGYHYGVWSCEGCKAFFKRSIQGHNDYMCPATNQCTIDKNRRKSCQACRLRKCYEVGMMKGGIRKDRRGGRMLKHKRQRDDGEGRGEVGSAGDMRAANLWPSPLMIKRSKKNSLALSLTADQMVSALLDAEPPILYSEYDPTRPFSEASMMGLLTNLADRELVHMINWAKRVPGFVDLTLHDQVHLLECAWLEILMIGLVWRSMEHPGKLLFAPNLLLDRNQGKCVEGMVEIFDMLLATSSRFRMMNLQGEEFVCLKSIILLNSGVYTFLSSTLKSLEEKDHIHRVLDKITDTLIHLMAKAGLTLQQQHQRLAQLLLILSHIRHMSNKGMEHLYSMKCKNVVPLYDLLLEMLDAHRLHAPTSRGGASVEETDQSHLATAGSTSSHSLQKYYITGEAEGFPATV
# Chain of Androgen receptor (Homo sapiens) (P10275 whole entry, looked up): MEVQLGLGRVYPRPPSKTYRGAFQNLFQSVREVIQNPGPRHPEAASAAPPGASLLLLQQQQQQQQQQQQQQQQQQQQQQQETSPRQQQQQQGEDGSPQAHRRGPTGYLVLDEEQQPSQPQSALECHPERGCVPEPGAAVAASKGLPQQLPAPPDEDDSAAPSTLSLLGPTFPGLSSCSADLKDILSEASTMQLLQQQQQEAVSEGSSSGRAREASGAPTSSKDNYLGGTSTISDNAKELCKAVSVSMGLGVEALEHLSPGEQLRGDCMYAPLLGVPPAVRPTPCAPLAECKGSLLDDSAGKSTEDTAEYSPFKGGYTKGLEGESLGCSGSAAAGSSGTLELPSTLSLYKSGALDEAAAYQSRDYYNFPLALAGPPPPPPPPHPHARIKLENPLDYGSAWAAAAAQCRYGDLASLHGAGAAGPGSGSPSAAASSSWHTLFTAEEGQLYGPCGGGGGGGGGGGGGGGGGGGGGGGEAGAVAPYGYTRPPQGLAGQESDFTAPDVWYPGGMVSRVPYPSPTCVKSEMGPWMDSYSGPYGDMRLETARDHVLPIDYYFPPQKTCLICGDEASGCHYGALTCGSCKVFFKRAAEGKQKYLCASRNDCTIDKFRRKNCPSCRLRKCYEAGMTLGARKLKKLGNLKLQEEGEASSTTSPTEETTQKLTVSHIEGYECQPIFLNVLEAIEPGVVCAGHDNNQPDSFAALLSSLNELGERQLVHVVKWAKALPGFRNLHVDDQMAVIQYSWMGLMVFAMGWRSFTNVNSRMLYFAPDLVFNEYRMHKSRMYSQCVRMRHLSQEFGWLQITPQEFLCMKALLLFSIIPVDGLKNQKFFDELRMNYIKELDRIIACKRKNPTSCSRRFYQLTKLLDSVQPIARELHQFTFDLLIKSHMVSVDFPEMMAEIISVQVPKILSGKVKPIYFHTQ
# Chain of Peroxisome proliferator-activated receptor gamma (Homo sapiens) (P37231 whole entry, looked up): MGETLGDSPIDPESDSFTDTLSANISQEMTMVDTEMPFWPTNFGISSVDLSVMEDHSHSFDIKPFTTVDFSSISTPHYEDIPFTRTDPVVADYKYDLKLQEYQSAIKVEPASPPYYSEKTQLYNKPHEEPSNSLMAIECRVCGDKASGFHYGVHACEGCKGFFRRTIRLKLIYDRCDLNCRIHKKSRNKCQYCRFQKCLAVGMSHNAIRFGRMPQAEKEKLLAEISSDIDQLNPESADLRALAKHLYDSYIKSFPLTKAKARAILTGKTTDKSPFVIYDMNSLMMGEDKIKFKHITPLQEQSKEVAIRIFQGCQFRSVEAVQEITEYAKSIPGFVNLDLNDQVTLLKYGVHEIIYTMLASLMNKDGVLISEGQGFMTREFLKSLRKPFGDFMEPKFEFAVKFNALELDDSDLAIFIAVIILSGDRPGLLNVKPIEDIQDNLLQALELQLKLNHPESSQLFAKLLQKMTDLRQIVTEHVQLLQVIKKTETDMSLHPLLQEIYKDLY
smiles,measurement,setting,value
Nc1cc(Cl)c(O)c(Cl)c1,Potency,[1],inactive
same,Potency,[2],inactive
O=[N+]([O-])O[C@@H]1CO[C@H]2[C@@H]1OC[C@@H]2O,Potency,[3],inactive
CC(C)C(=O)Nc1cccc(C2CN3CCSC3=N2)c1 (stereo not given),Potency,[4],inactive
same,Potency,[2],inactive
C#C[C@]1(OC(=O)CCCCCC)CC[C@H]2[C@@H]3CCC4=CC(=O)CC[C@@H]4[C@H]3CC[C@@]21C,outcome,[5],inactive
same,Potency,[6],29.8 µM (active)
same,Potency,[7],inactive
same,outcome,[8],inactive
same,Potency,[9],8.41 µM (active)
same,outcome,[10],inactive
same,outcome,[11],inactive
same,outcome,[12],inactive
same,outcome,[13],inactive
same,outcome,[14],inactive
same,outcome,[15],inactive
same,outcome,[16],inactive
same,outcome,[17],inactive
same,outcome,[18],inactive
same,outcome,[19],inactive
same,outcome,[20],inactive
same,Potency,[21],21.3 µM (active)
same,Potency,[22],2.66 µM (active)
same,Potency,[23],5.96 µM (active)
same,Potency,[24],5.96 µM (active)
same,outcome,[25],inactive
same,Potency,[26],11.9 µM (active)
same,Potency,[27],11.9 µM (active)
same,Potency,[28],19 µM (active)
same,Potency,[29],0.338 µM [inconclusive] (active)
same,Potency,[30],0.596 µM (active)
same,Potency,[31],inactive
same,Potency,[3],inactive
same,outcome,[32],inactive
same,Potency,[33],inactive
same,outcome,[34],inactive
CCOc1ccc(Cc2nccc3cc(OCC)c(OCC)cc23)cc1OCC,Potency,[1],15.5 µM (active)
same,Potency,[2],inactive
CCN(CC)CCNc1ccc(CNC=O)c2sc3ccc(OC)cc3c(=O)c12,Potency,[1],39.9 µM (active)
same,Potency,[2],inactive
CC(=O)O[C@H]1C[C@H](O[C@H]2[C@@H](O)C[C@H](O[C@H]3[C@@H](O)C[C@H](OC4CC[C@@]5(C)C(CC[C@@H]6[C@@H]5CC[C@]5(C)[C@@H](C7=CC(=O)OC7)[C@@H](O)C[C@]65O)C4)O[C@@H]3C)O[C@@H]2C)O[C@H](C)[C@H]1O[C@@H]1O[C@H](CO)[C@@H](O)[C@H](O)[C@H]1O (stereo not given in full),outcome,[5],inactive
same,Potency,[6],0.376 µM (active)
same,Potency,[7],0.75 µM (active)
same,outcome,[8],inactive
same,Potency,[9],0.944 µM (active)
same,outcome,[10],inactive
same,outcome,[11],inactive
same,outcome,[12],inactive
same,outcome,[13],inactive
same,outcome,[14],inactive
same,outcome,[15],inactive
same,outcome,[16],inactive
same,outcome,[17],inactive
same,outcome,[18],inactive
same,outcome,[19],inactive
same,outcome,[20],inactive
same,Potency,[21],2.39 µM (active)
same,Potency,[22],2.11 µM (active)
same,Potency,[23],2.66 µM (active)
same,Potency,[24],2.66 µM (active)
same,Potency,[35],4.25 µM (active)
same,Potency,[26],inactive
same,Potency,[27],inactive
same,outcome,[36],inactive
same,Potency,[28],0.379 µM (active)
same,Potency,[29],inactive
same,Potency,[31],inactive
same,Potency,[3],inactive
same,outcome,[32],inactive
same,Potency,[33],inactive
